Assay outcomes as filed in PubChem BioAssay.
Rows were chosen to be rich in hits. Some 19% of all compounds tested hit in one or more screens of this group.
Pf growth 48h – inhibits P. falciparum growth in the first generation, 48 h; P. falciparum luciferase growth in erythrocytes, 48 h; Potency, µM (doses to about 28.7 µM), for inactives: at the top dose activity change, negative = inhibition, hits mostly inhibitors; 310,000 compounds, 5.9% hits; further: potency means the concentration at half of the fitted maximal effect; on the % scale 0 is the no-effect control and ±100 the full control effect
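A one-generation exposure of luciferase-tagged malaria parasites in RPMI 1640/Albumax erythrocyte culture, 37 C and 5% CO2. Inhibition is inferred from decreased luminescence after adding detection reagent.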
Pf growth 96h – inhibits malaria parasite growth, 96 h; P. falciparum luciferase reporter growth, 96 h; Potency, µM (series often up to 28.7 µM), without a hit: at the highest dose activity change, negative = inhibition, usual class: inhibitors; 320,000 compounds, 6.9% hits; further: potency means the concentration at half of the fitted maximal effect; on the % scale 0 is the no-effect control and ±100 the full control effect
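Two parasite generations (96 h, 37 C, 5% CO2) of compound exposure in infected erythrocytes (0.05% parasitemia, 2% hematocrit). Luciferase-reporter P. falciparum; decreased luminescence indicates inhibited growth, aimed at apicoplast-acting delayed death.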
MARV entry inh – blocks Marburg virus binding to or entry into cells | Marburg virus pseudotyped entry inhibition, cell reporter | Potency, µM (series often up to 37.8 µM), for inactives: top-dose activity change, negative = inhibition, usual class: inhibitors | 300,000 compounds, 1.8% hits; calls by dose curve; tested in HEK293 cells; further: potency means the concentration at half of the fitted maximal effect; on the % scale 0 is the no-effect control and ±100 the full control effect
Cycloheximide cs – counter-screen hit for Shiga toxin inhibitors, cycloheximide; 300,000 compounds, 12% hits; max response, %; cell reporter, cycloheximide protein synthesis inhibition counterscreen; AID 2314; in the data active means max response mostly above about 13%, no sharp cut-off; inactive means mostly below about 14%; further: read at 38.3 µM for the half of the compounds with a filed dose; 0% is about no effect
Lassa entry inh – inhibitors of Lassa virus binding or cell entry | 300,000 compounds, 1.2% hits | AID 540256 | Potency, µM (doses to about 37.9 µM), without a hit: at the top dose activity change, negative = inhibition, hits mostly inhibitors | Lassa virus pseudotype entry inhibition, cell reporter; calls by dose curve; tested in HEK293 cells; further: potency means the concentration at half of the fitted maximal effect; on the % scale 0 is the no-effect control and ±100 the full control effect; nearly all actives have a fitted effect of over 50% in size
Shiga toxin inh – blocks Shiga toxin action in Vero cells. Vero cells, Shiga toxin protein synthesis inhibition reporter. inhibition, % at 38.7 µM. 290,000 compounds, 9.2% hits; in the data active means inhibition mostly above about 28%, no sharp cut-off; inactive means mostly below about 43%; further: 0% is about no effect
Active calls of the source: *; ? = inconclusive; / = not tested or not shown; + = active, no number; [ ] = another dose, or the depositor's remark. Unless noted, the call rests on the fitted dose curve; in most records, active means well fitted inhibition curve with a large enough effect; inconclusive means small, poorly fitted or top-dose-only effect, or another doubt; inactive means no such curve, though single readings can be large or run the other way.

SMILES	Pf growth 48h	Pf growth 96h	MARV entry inh	Cycloheximide cs	Lassa entry inh	Shiga toxin inh
CC(=O)Nc1nc2cc3c(cc2s1)OCO3	/	250.6%	/	30.9*	/	95.8*
Cn1c(C(=O)N2CCCCCC2)cc2c(=O)n(C)c3ccccc3c21	/	119.7%	/	19.6*	/	34.8
Cc1ccc(NC(=O)c2ccc(-n3cccn3)c([N+](=O)[O-])c2)cc1C	-10.6%	?	1.1%	34.2*	12.1%	45.4*
COC(=O)C(Cc1c[nH]c2ccccc12)NC(=O)c1cc(-c2ccc(OC)c(OC)c2)oc1C (configuration not stated)	2.94µM*	?	?	7.7	10µM*	-4.4
C/C(=N\NC(=O)C(C)Sc1ccccc1)c1ccc([N+](=O)[O-])cc1 (configuration not stated)	-11.0%	9.28µM*	/	-3.2	/	-7.1
O=C(Nc1ccc2c(c1)Cc1cc([N+](=O)[O-])ccc1-2)C(F)(F)F	/	/	20.3%	/	7.0%	/
O=c1cc(-c2ccco2)oc2c1ccc1ccccc12	/	70.8%	9.5%	3.3	?	24.3
O=C(Nc1ccon1)Nc1cccc(Cl)c1Cl	18.7%	0.0%	/	9.6*	/	3.3
CN(C(=O)c1ccccc1C(=O)OCC(=O)NC(=O)NC(C)(C)C)C1CCCCC1	19.6%	19.5%	5.0%[46.1 µM]	-6.4	6.6%	23.4
Cc1ccc(-n2ncc3c2CC(C)(C)CC3NC(=O)c2cc[n+]([O-])cc2)cc1 (configuration not stated)	-2.5%	25.8%	-0.2%	3.1	18.6%	8.4
CC(=O)N(c1ccccc1)c1nc2ccccc2s1	/	/	?	/	15.8%[46.1 µM]	/
C=C(C)CSc1nc(-c2ccccc2)cc(-c2ccc(OC)cc2)c1C#N	/	/	-22.4%[46.1 µM]	/	-11.1%[46.1 µM]	/
N#CCCN(CC(=O)O)S(=O)(=O)c1ccccc1	-4.1%	-5.3%	11.5%	-2.8	0.6%	-3.3
Cc1cccc(C(=O)N2N=C(c3ccc(NS(C)(=O)=O)cc3)CC2c2cccs2)c1 (configuration not stated)	8.28µM*	?	/	-3.2	/	-5.2
CCOC(=O)c1sc(=NC(=O)c2ccccc2)n(C)c1C	462.2%	89.9%	?	35.9*	0.0%	89.5*
COc1ccc(-c2cc(C(F)(F)F)n3nc(C(=O)NCc4ccco4)cc3n2)cc1	9.28µM*	?	-1.3%	-0.8	-22.4%	12.1
Cc1c(C)c2c(OCC(=O)Nc3ccc(CCO)cc3)cc3c(c2oc1=O)CCC(C)(C)O3	8.28µM*	13.1µM*	/	-2.8	/	8.5
COc1ccc(CC(=O)Nc2nnc(SCc3ccccc3)s2)cc1S(=O)(=O)N1CCOCC1	-26.0%	/	?	7.5	0.4%	-7.5
COC(=O)c1ccc(S(=O)(=O)N2CCCN(Cc3ccc(F)cc3)CC2)n1C	-3.2%	15.8%	/	-3.5	/	4.5
O=C(CSc1nnc(-c2ccncc2)n1Cc1ccco1)Nc1nc(-c2ccccc2)cs1	/	23.8%	?	-3.6	-19.9%	3.3
CCOc1ccc2[nH]c3c(NCCC(C)C)ncnc3c2c1	?	?	/	14.3*	/	28.9
O=C1C2CC=CCC2C(=O)N1c1ccc(NCCc2ccc(O)cc2)c([N+](=O)[O-])c1 (configuration not stated)	4.5%	?	?	33.0*	?	63.0*
O=C(Nc1ccc(F)c([N+](=O)[O-])c1)c1cccs1	0.0%	?	/	10.1	/	3.2
Cc1cccc(C(=O)Oc2c(Sc3ccccc3)c(C)nn2C(C)(C)C)c1	/	/	5.3%[46.1 µM]	/	?	/
Cc1[nH]c2ccccc2c1C(O)c1ccncc1 (configuration not stated)	3.8%	0.4%	-21.3%[46.1 µM]	0.9	-6.2%	-15.8
SMILES	Pf growth 48h	Pf growth 96h	MARV entry inh	Cycloheximide cs	Lassa entry inh	Shiga toxin inh
COC(=O)c1ccc(-n2nnc(-c3nsc(NC(=O)c4ccc(Cl)cc4)n3)c2C)cc1	/	/	9.3%[46.1 µM]	/	?	/
CC(C)C(=O)Nc1nc2cc3c(cc2s1)OCCO3	292.4%	184.6%	?	55.3*	4.47µM*	92.8*
Nc1ccccc1-c1nc2ccccc2[nH]c1=O	60.6%	60.2%	/	57.5*	/	80.4*
CCOc1ccc(CN(C)C(=O)CN2C(=O)NC(c3ccccc3)(c3ccccc3)C2=O)cc1	13.1µM*	?	/	/	/	/
CN(Cc1ccco1)C(=O)CN1C(=O)NC2(CCCCC2)C1=O	-14.3%	-33.1%	/	/	/	/
c1ccc(-c2cnc(CSc3nnc4ccccn34)o2)cc1	186.9%	/	?	40.2*	-11.0%	53.5*
O=C(c1ccc(COc2ccccc2Br)o1)N1N=C(C(F)F)CC1(O)C(F)F (configuration not stated)	-13.4%	-13.6%	7.08µM*	-2.4	-7.3%	13.7
c1ccc(CN2CCN(c3nc(-c4ccccc4)nc4ccccc34)CC2)cc1	3.29µM*	/	?	5.9	-7.0%	-16.3
CCOC(=O)c1sc(NC(=O)CSc2nnc(-c3ccco3)n2CC)c(C(=O)OCC)c1C	?	/	?	-2.0	-12.7%	2.1
O=C(NCc1ccc2c(c1)OCO2)c1cc2ccccc2o1	8.3%	/	7.0%	8.1	12.2%	-10.6
Cn1c(SCC(=O)NCc2ccc3c(c2)OCO3)nnc1-c1cc2ccccc2cc1O	-7.2%	/	?	-4.0	?	-7.2
O=C(CSc1nc2c(cnn2-c2ccc(F)cc2)c(=O)[nH]1)N1CCOCC1	31.4%	-19.6%	8.2%	-2.8	19.0%	-21.8
COc1ccc(NC(=O)CSc2c3c(nc4ccccc24)CCCC3)c(OC)c1	-25.7%	-10.1%	?	-0.5	?	-6.9
NC(=S)N/N=C/c1ncc(C(F)(F)F)cc1Cl	1.47µM*	3.29µM*	?	-0.4	?	10.9
CCN(CC)CC(=O)Nc1c(C)cc(C(C)(C)C)cc1C	-5.6%	59.4%	-4.8%	32.0*	11.9%	39.6*
COCCCN1CCN(C2Cc3ccccc3Sc3ccc(Cl)cc32)CC1 (configuration not stated)	?	?	?	-3.1	?	-7.3
Cc1cc(C)n(CCOC(=O)c2sc3ccccc3c2Cl)n1	30.9%	-2.7%	6.8%	18.4*	5.7%	51.5
CCOC(=O)c1cnc2c(-c3ccccc3)cnn2c1N	100.9%	13.6%	?	30.1*	?	90.2*
